The record followed here is PubChem BioAssay (EPA / NIEHS).

Results filed as inconclusive are left out. Calls of active or inactive are those of the source. How the source made its calls: active means hit-call score of the fitted dose curve at least 0.9, where 1 is the maximum; inconclusive means response in the unintended direction; inactive means score below 0.9.

Sequence of human Dual Specificity Protein Phosphatase 3 (DUSP3), DUSP3 (gene 1845) (P51452 whole entry, looked up): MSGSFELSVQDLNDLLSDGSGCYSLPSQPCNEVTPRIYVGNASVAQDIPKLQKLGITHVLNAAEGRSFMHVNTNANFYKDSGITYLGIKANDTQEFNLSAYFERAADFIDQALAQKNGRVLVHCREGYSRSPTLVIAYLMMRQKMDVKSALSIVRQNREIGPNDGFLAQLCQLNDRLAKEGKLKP
Sequence of human Caspase 8 (CASP8), CASP8 (gene 841) (Q14790 whole entry, looked up): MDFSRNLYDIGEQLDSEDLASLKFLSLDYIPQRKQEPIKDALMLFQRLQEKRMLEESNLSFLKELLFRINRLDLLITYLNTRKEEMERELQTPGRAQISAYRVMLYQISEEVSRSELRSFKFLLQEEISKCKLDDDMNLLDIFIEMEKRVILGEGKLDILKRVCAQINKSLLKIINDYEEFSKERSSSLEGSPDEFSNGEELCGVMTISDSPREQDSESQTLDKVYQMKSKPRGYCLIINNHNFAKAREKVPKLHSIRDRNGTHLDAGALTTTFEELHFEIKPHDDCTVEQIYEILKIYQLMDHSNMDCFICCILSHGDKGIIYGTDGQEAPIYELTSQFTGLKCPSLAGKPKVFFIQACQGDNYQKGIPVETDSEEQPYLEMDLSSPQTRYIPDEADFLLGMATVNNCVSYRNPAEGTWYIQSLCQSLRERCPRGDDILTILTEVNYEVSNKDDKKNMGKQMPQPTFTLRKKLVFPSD
Sequence of human Casein Kinase 2- alpha 2 beta 2 (CK2a2b2), CSNK2A1 (gene 1457) (P68400 whole entry, looked up): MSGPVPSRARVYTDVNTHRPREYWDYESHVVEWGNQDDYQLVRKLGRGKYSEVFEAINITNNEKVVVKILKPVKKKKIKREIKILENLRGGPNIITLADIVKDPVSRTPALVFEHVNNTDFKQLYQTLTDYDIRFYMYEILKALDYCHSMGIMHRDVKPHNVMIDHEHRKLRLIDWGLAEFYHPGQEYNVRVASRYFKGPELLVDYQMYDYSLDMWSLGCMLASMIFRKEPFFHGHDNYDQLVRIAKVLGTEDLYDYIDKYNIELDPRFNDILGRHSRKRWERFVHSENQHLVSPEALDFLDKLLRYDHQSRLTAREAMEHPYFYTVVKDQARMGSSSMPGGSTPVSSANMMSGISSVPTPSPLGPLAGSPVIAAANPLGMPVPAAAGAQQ
Sequence of human Elastase, ELANE (gene 1991) (P08246 whole entry, looked up): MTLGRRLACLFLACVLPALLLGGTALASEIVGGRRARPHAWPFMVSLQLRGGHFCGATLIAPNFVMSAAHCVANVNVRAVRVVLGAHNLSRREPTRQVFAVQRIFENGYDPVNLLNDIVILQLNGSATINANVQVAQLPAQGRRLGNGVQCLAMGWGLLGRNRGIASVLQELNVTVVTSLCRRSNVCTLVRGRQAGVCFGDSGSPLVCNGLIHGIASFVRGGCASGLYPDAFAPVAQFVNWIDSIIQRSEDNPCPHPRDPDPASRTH

One experiment addresses human Caspase 8 (CASP8), CASP8 (gene 841) (UniProt Q14790). Description: NVS_ENZ_hCASP8: NovaScreen (NVS) Enzymatic Assay for human Caspase 8 (CASP8) (AID 2283146). The method in brief: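 E. coli-expressed enzyme was used in a cell-free fluorogenic substrate assay read 1 h after dosing. Loss of signal was scored relative to DMSO, and the primary screen was run in duplicate at 25 uM.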
Take `CCOC(=O)C(C)OC(=O)c1cc(Oc2ccc(C(F)(F)F)cc2Cl)ccc1[N+](=O)[O-]` (stereo not given): the compound was called inactive.

With `CCSC(=O)N1CCCCCC1`, the result was inactive.

With `Nc1c(Cl)c(F)nc(OCC(=O)O)c1Cl`, the call was inactive.

The target of the next experiment is human Casein Kinase 2- alpha 2 beta 2 (CK2a2b2), CSNK2A1 (gene 1457) (UniProt P68400). Description: NVS_ENZ_hCK2a2b2: NovaScreen (NVS) Enzymatic Assay for human Casein Kinase 2- alpha 2 beta 2 (CK2a2b2) (AID 2283147). The method in brief:
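Cell-free recombinant CK2 α2β2 holoenzyme with a fluorescent peptide substrate; product separated by electrophoretic mobility shift and read 1 h after dosing. Single-point screen at 25 uM in duplicate; actives were followed with concentration-response up to 50 uM versus DMSO.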
For the compound `Clc1nc(Cl)nc(Nc2ccccc2Cl)n1`, the AC50 is 15.8 µM (active).

For the compound `CS(=O)(=O)c1ccc(C(=O)C2C(=O)CCCC2=O)c([N+](=O)[O-])c1`, the half-maximal activity concentration (AC50) is 8.29 µM (active).

With `Nc1c(Cl)c(F)nc(OCC(=O)O)c1Cl`, the AC50 is 18.8 µM (active).

For the next experiment, the target named is human Dual Specificity Protein Phosphatase 3 (DUSP3), DUSP3 (gene 1845) (UniProt P51452). Put plainly: NVS_ENZ_hDUSP3: NovaScreen (NVS) Enzymatic Assay for human Dual Specificity Protein Phosphatase 3 (DUSP3) (AID 2283152).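 Further: phosphatase activity of recombinant human DUSP3 on a fluorogenic substrate without cells.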 Summed up:
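Cell-free assay with recombinant human DUSP3 and fluorogenic substrate, read by fluorescence intensity. Primary screen ran duplicate at 25 uM; actives followed up in concentration series; loss of signal versus DMSO scored.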
Turning to `COC(=O)N(C(=O)N1CO[C@@]2(C(=O)OC)Cc3cc(Cl)ccc3C2=N1)c1ccc(OC(F)(F)F)cc1`, the outcome was inactive.

On to `CC1(C)C(C=C(Cl)Cl)C1C(=O)OC(C#N)c1cccc(Oc2ccccc2)c1` (stereo not given), for which the AC50 was 3.06 µM (active).

Turning to `CCCC(=NOCC)C1=C(O)CC(CC(C)SCC)CC1=O` (stereo not given), the outcome was inactive.

As to `CCOC(=O)C(C)OC(=O)c1cc(Oc2ccc(C(F)(F)F)cc2Cl)ccc1[N+](=O)[O-]` (stereo not given), the outcome was inactive.

With `CC(C)N1C(=O)N(c2ccccc2)CSC1=NC(C)(C)C`, the AC50 is 2.96 µM (active).

For a further experiment, the target named is human Elastase, ELANE (gene 1991) (UniProt P08246). Put plainly: NVS_ENZ_hElastase: NovaScreen (NVS) Enzymatic Assay for human Elastase (AID 2283153). Summed up:
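Cell-free elastase from human neutrophils, 1.5 h after dosing, activity read by absorbance. Primary screen in duplicate at 25 uM; hits (e.g., 30% inhibition) rerun in singleton concentration-response up to 50 uM, fitted versus DMSO.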
For `CCOP(=O)(OCC)Oc1nc(Cl)c(Cl)cc1Cl`, the AC50 is 14.4 µM (active).

In the case of `CC1(C)C(C(=O)OC(C#N)c2cccc(Oc3ccccc3)c2)C1(C)C` (stereo not given), the compound was classed as inactive.

For the compound `CCOc1cc(C(C)(C)C)ccc1C1COC(c2c(F)cccc2F)=N1` (stereo not given), the AC50 is 40.9 µM (active).

`OC(c1ccc(Cl)cc1)(c1ccc(Cl)cc1)C(Cl)(Cl)Cl`: the compound was called inactive.

As for `CCOP(=S)(OCC)Oc1nc(Cl)n(C(C)C)n1`, the compound was classed as inactive.

Take `CC(C)=CC1C(C(=O)OCc2coc(Cc3ccccc3)c2)C1(C)C` (stereo not given): the AC50 was 33.6 µM (active).

In the case of `O=c1n(Cl)c(=O)n(Cl)c(=O)n1Cl`, the call was inactive.

On to `Cc1c(COC(=O)[C@@H]2[C@H](/C=C(\Cl)C(F)(F)F)C2(C)C)cccc1-c1ccccc1`, for which the call was inactive.

As for `CCOC(=O)C(C)OC(=O)c1cc(Oc2ccc(C(F)(F)F)cc2Cl)ccc1[N+](=O)[O-]` (stereo not given), the compound was called inactive.

The target in another experiment is human Ephrin type-B Receptor 1 (EphB1), EPHB1 (gene 2047) (UniProt P54762). Description: NVS_ENZ_hEphB1: NovaScreen (NVS) Enzymatic Assay for human Ephrin type-B Receptor 1 (EphB1) (AID 2283154). Summed up: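 Cell-free kinase assay with recombinant enzyme, fluorescent substrate and electrophoretic mobility-shift separation of substrate and product; read 1 h after dosing. Single-concentration duplicate screen at 25 uM; loss of signal versus DMSO baseline.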
Sequence of human Ephrin type-B Receptor 1 (EphB1), EPHB1 (gene 2047) (P54762 whole entry, looked up): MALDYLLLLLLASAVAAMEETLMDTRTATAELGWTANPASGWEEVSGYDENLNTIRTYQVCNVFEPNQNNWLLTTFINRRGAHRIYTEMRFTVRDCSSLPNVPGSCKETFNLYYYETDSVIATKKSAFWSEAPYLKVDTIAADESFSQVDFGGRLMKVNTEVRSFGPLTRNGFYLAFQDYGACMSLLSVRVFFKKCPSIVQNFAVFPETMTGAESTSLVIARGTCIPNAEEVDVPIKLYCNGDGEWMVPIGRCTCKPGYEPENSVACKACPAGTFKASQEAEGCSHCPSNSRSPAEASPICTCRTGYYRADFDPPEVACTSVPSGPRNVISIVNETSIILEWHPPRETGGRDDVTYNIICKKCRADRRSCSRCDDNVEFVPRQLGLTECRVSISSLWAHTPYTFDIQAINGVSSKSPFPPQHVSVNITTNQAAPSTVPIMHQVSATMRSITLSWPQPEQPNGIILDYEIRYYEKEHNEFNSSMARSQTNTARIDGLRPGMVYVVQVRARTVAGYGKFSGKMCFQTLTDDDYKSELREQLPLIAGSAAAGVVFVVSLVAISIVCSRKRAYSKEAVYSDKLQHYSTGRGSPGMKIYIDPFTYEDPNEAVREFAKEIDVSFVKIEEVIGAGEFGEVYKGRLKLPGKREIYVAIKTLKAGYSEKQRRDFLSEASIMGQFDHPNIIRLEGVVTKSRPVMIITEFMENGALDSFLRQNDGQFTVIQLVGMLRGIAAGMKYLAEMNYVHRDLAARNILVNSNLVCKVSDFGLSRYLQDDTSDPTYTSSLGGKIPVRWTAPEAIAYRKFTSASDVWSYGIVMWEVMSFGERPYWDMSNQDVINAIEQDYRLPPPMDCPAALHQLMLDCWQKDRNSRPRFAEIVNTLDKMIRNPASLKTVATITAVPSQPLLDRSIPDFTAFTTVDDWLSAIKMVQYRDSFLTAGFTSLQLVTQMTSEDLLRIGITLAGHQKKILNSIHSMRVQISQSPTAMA
On to `CCOP(=O)(OCC)Oc1nc(Cl)c(Cl)cc1Cl`, for which the outcome was inactive.

As for `CC1(C)C(C(=O)OC(C#N)c2cccc(Oc3ccccc3)c2)C1(C)C` (stereo not given), the compound was classed as inactive.

Consider `O=C(Nc1ccccc1-c1ccc(Cl)cc1)c1cccnc1Cl`, for which the outcome was inactive.

On to `C=CCOC(=O)C(C)(C)OC(=O)c1cc(-n2c(=O)cc(C(F)(F)F)n(C)c2=O)ccc1Cl`, for which the result was inactive.

Take `CN=C=S`: the outcome was inactive.

Regarding `COC(=O)N(C(=O)N1CO[C@@]2(C(=O)OC)Cc3cc(Cl)ccc3C2=N1)c1ccc(OC(F)(F)F)cc1`, the compound was called inactive.

Take `CNC(=O)N(C)c1nnc(C(C)(C)C)s1`: the compound was classed as inactive.

As to `CC1(C)C(C=C(Cl)Cl)C1C(=O)OC(C#N)c1cccc(Oc2ccccc2)c1` (stereo not given), the result was inactive.

Regarding `Clc1nc(Cl)nc(Nc2ccccc2Cl)n1`, the call was inactive.

On to `Cc1c(COC(=O)[C@@H]2[C@H](/C=C(\Cl)C(F)(F)F)C2(C)C)cccc1-c1ccccc1`, for which the result was inactive.

As for `CCOC(=O)C(C)OC(=O)c1cc(Oc2ccc(C(F)(F)F)cc2Cl)ccc1[N+](=O)[O-]` (stereo not given), the compound was called inactive.

Regarding `Cc1nc(N(C)C)nc(OC(=O)N(C)C)c1C`, the compound was classed as inactive.

On to `Cc1ccc(N=CN(C)C=Nc2ccc(C)cc2C)c(C)c1`, for which the result was inactive.

For the compound `CN/C(=N\[N+](=O)[O-])NCc1cnc(Cl)s1`, the compound was classed as inactive.

`Nc1c(Cl)c(F)nc(OCC(=O)O)c1Cl`: the compound was called inactive.

Broadly, the AC50 is the midpoint of the concentration-response curve, whichever way the signal moves.
